{"source": "the supplement of paper PMC6522484", "key": {"DLD1 [1]": {"system": "DLD1", "experiment": "cell viability (CellTiter-Glo) relative to plate median (fraction of plate median); higher = more viable cells", "details": "5 µM; treatment time 24 h; reporter: 7TFP", "procedure,_shortened": "(§1)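 Cells were seeded in 384-well plates; these were colorectal cancer lines stably transduced with lentiviral 7TFP or TCF4/Wnt firefly luciferase reporters. After 24 h, library compounds went in at a final 5 µM, and exposure lasted 24 h. Parallel plates were then read for firefly luciferase or CellTiterGlo luminescence, each well normalised to its plate median, with two independent replicates averaged.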"}, "HCT116 [2]": {"system": "HCT116", "experiment": "cell viability (CellTiter-Glo) relative to plate median (fraction of plate median); higher = more viable cells", "details": "5 µM; treatment time 24 h; reporter: TCF4/Wnt", "procedure,_shortened": "as §1"}, "SW480 [3]": {"system": "SW480", "experiment": "cell viability (CellTiter-Glo) relative to plate median (fraction of plate median); higher = more viable cells", "details": "5 µM; treatment time 24 h; reporter: 7TFP", "procedure,_shortened": "as §1"}, "DLD1 [4]": {"system": "DLD1", "experiment": "TCF/Wnt firefly luciferase reporter signal relative to plate median (fraction of plate median); higher = higher Wnt reporter signal", "details": "5 µM; treatment time 24 h; reporter: 7TFP", "procedure,_shortened": "as §1"}, "SW480 [5]": {"system": "SW480", "experiment": "TCF/Wnt firefly luciferase reporter signal relative to plate median (fraction of plate median); higher = higher Wnt reporter signal", "details": "5 µM; treatment time 24 h; reporter: 7TFP", "procedure,_shortened": "as §1"}, "DLD1 [6]": {"system": "DLD1", "experiment": "cell viability (CellTiter-Glo) relative to plate median (fraction of plate median); higher = more viable cells", "details": "10 µM, treatment time 24 h", "procedure,_shortened": "(§2)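 Values are the mean of two independent replicates of luminescence normalised to the plate median with webcellHTS2, using the additive method without log transformation. They come from colorectal cancer cell lines stably transduced with lentiviral TCF/Wnt firefly luciferase reporters (7TFP or TCF4/Wnt), seeded in 384-well plates. After 24 h the cells got kinase inhibitor library compounds at a final 10 µM for 24 h, and parallel plates were read for firefly luciferase or CellTiterGlo on a Tecan F500.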"}, "HCT116 [7]": {"system": "HCT116", "experiment": "cell viability (CellTiter-Glo) relative to plate median (fraction of plate median); higher = more viable cells", "details": "10 µM; treatment time 24 h; reporter: TCF4/Wnt", "procedure,_shortened": "as §2"}, "SW480 [8]": {"system": "SW480", "experiment": "cell viability (CellTiter-Glo) relative to plate median (fraction of plate median); higher = more viable cells", "details": "10 µM; treatment time 24 h; reporter: 7TFP", "procedure,_shortened": "as §2"}, "DLD1 [9]": {"system": "DLD1", "experiment": "TCF/Wnt firefly luciferase reporter signal relative to plate median (fraction of plate median); higher = higher Wnt reporter signal", "details": "10 µM, treatment time 24 h", "procedure,_shortened": "as §2"}, "HCT116 [10]": {"system": "HCT116", "experiment": "TCF/Wnt firefly luciferase reporter signal relative to plate median (fraction of plate median); higher = higher Wnt reporter signal", "details": "10 µM; treatment time 24 h; reporter: TCF4/Wnt", "procedure,_shortened": "as §2"}, "SW480 [11]": {"system": "SW480", "experiment": "TCF/Wnt firefly luciferase reporter signal relative to plate median (fraction of plate median); higher = higher Wnt reporter signal", "details": "10 µM; treatment time 24 h; reporter: 7TFP", "procedure,_shortened": "as §2"}}, "note": "± gives the standard deviation of the averaged measurements."}
{"compound": "CC(C)(CO)C(O)C(=O)NCCCO", "note": "(stereo not drawn)", "values": [{"measurement": "cell viability", "setting": "DLD1 [1]", "value": "1.05 ± 0.16"}, {"measurement": "cell viability", "setting": "HCT116 [2]", "value": "1.06 ± 0.028"}, {"measurement": "cell viability", "setting": "SW480 [3]", "value": "1.07 ± 0.064"}, {"measurement": "TCF/Wnt firefly luciferase reporter signal", "setting": "DLD1 [4]", "value": "0.992 ± 0.068"}, {"measurement": "TCF/Wnt firefly luciferase reporter signal", "setting": "SW480 [5]", "value": "0.978 ± 0.074"}]}
{"compound": "O=c1cc(N2CCOCC2)oc2c(-c3cccc4c3sc3ccccc34)cccc12", "values": [{"measurement": "cell viability", "setting": "DLD1 [6]; reporter: 7TFP", "value": "1.01 ± 0.083"}, {"measurement": "cell viability", "setting": "DLD1 [6]; reporter: TCF4/Wnt", "value": "0.964 ± 0.052"}, {"measurement": "cell viability", "setting": "HCT116 [7]", "value": "1 ± 0.094"}, {"measurement": "cell viability", "setting": "SW480 [8]", "value": "1.04 ± 0.014"}, {"measurement": "TCF/Wnt firefly luciferase reporter signal", "setting": "DLD1 [9]; reporter: 7TFP", "value": "1.19 ± 0.064"}, {"measurement": "TCF/Wnt firefly luciferase reporter signal", "setting": "DLD1 [9]; reporter: TCF4/Wnt", "value": "1.16 ± 0.17"}, {"measurement": "TCF/Wnt firefly luciferase reporter signal", "setting": "HCT116 [10]", "value": "1.73 ± 0.64"}, {"measurement": "TCF/Wnt firefly luciferase reporter signal", "setting": "SW480 [11]", "value": "1.1 ± 0.042"}]}
{"compound": "COc1ccc(-c2coc3cc(O)ccc3c2=O)c(OC)c1", "values": [{"measurement": "cell viability", "setting": "DLD1 [1]", "value": "0.989 ± 0.016"}, {"measurement": "cell viability", "setting": "HCT116 [2]", "value": "1.01 ± 0.067"}, {"measurement": "cell viability", "setting": "SW480 [3]", "value": "1.04 ± 0.05"}, {"measurement": "TCF/Wnt firefly luciferase reporter signal", "setting": "DLD1 [4]", "value": "1.035 ± 0.0071"}, {"measurement": "TCF/Wnt firefly luciferase reporter signal", "setting": "SW480 [5]", "value": "1.01 ± 0.064"}]}
{"compound": "O=c1[nH]c(=O)n([C@H]2C[C@H](O)[C@@H](CO)O2)cc1C(F)(F)F", "values": [{"measurement": "cell viability", "setting": "DLD1 [1]", "value": "1.07 ± 0.042"}, {"measurement": "cell viability", "setting": "HCT116 [2]", "value": "1.03 ± 0.05"}, {"measurement": "cell viability", "setting": "SW480 [3]", "value": "1.03 ± 0.014"}, {"measurement": "TCF/Wnt firefly luciferase reporter signal", "setting": "DLD1 [4]", "value": "0.818 ± 0.16"}, {"measurement": "TCF/Wnt firefly luciferase reporter signal", "setting": "SW480 [5]", "value": "0.886 ± 0.013"}]}
{"compound": "CCC(=O)NCC[C@@H]1CCc2ccc3c(c21)CCO3", "values": [{"measurement": "cell viability", "setting": "DLD1 [1]", "value": "1.04 ± 0.021"}, {"measurement": "cell viability", "setting": "HCT116 [2]", "value": "1.15 ± 0.092"}, {"measurement": "cell viability", "setting": "SW480 [3]", "value": "1.06 ± 0.028"}, {"measurement": "TCF/Wnt firefly luciferase reporter signal", "setting": "DLD1 [4]", "value": "0.827 ± 0.037"}, {"measurement": "TCF/Wnt firefly luciferase reporter signal", "setting": "SW480 [5]", "value": "0.91 ± 0.023"}]}
{"compound": "COC(=O)N/N=C/c1c[n+]([O-])c2ccccc2[n+]1[O-]", "values": [{"measurement": "cell viability", "setting": "DLD1 [1]", "value": "0.917 ± 0.13"}, {"measurement": "cell viability", "setting": "HCT116 [2]", "value": "0.998 ± 0.2"}, {"measurement": "cell viability", "setting": "SW480 [3]", "value": "0.974 ± 0.021"}, {"measurement": "TCF/Wnt firefly luciferase reporter signal", "setting": "DLD1 [4]", "value": "0.919 ± 0.064"}, {"measurement": "TCF/Wnt firefly luciferase reporter signal", "setting": "SW480 [5]", "value": "0.9245 ± 0.0092"}]}
{"compound": "C/C=C/CCC(=O)c1c(C)c(O)c(O)c(C)c1O", "note": "[Sohirnone C]", "values": [{"measurement": "cell viability", "setting": "DLD1 [1]", "value": "1.11 ± 0.05"}, {"measurement": "cell viability", "setting": "HCT116 [2]", "value": "0.995 ± 0.035"}, {"measurement": "cell viability", "setting": "SW480 [3]", "value": "1.05 ± 0.057"}, {"measurement": "TCF/Wnt firefly luciferase reporter signal", "setting": "DLD1 [4]", "value": "1.07 ± 0.014"}, {"measurement": "TCF/Wnt firefly luciferase reporter signal", "setting": "SW480 [5]", "value": "1.08 ± 0.071"}]}
{"compound": "COC1=CC(=O)C[C@@H](C)[C@]12Oc1c(Cl)c(OC)cc(OC)c1C2=O", "values": [{"measurement": "cell viability", "setting": "DLD1 [1]", "value": "0.937 ± 0.055"}, {"measurement": "cell viability", "setting": "HCT116 [2]", "value": "1.02 ± 0.057"}, {"measurement": "cell viability", "setting": "SW480 [3]", "value": "0.865 ± 0.038"}, {"measurement": "TCF/Wnt firefly luciferase reporter signal", "setting": "DLD1 [4]", "value": "0.929 ± 0.094"}, {"measurement": "TCF/Wnt firefly luciferase reporter signal", "setting": "SW480 [5]", "value": "0.89 ± 0.17"}]}
{"compound": "Cc1oncc1C(=O)Nc1ccc(C(F)(F)F)cc1", "values": [{"measurement": "cell viability", "setting": "DLD1 [1]", "value": "1.05 ± 0.11"}, {"measurement": "cell viability", "setting": "HCT116 [2]", "value": 1.15}, {"measurement": "cell viability", "setting": "SW480 [3]", "value": "1.13 ± 0.071"}, {"measurement": "TCF/Wnt firefly luciferase reporter signal", "setting": "DLD1 [4]", "value": "1.14 ± 0.05"}, {"measurement": "TCF/Wnt firefly luciferase reporter signal", "setting": "SW480 [5]", "value": "1.05 ± 0.11"}]}
{"compound": "COC(=O)/C=C/c1ccc(O)c(O)c1", "note": "[Caffeic acid methylester]", "values": [{"measurement": "cell viability", "setting": "DLD1 [1]", "value": "0.918 ± 0.079"}, {"measurement": "cell viability", "setting": "HCT116 [2]", "value": "0.987 ± 0.12"}, {"measurement": "cell viability", "setting": "SW480 [3]", "value": "0.979 ± 0.072"}, {"measurement": "TCF/Wnt firefly luciferase reporter signal", "setting": "DLD1 [4]", "value": "1.02 ± 0.098"}, {"measurement": "TCF/Wnt firefly luciferase reporter signal", "setting": "SW480 [5]", "value": "1.04 ± 0.087"}]}
